# Screens from PubChem.
# CFTR F508del cor: correctors of CFTR F508del function in bronchial epithelial cells. CFBE cells, YFP halide quenching; stimulated with forskolin plus potentiator P3; % fluorescence drop versus neutral controls. activity (quench increase), % at 7.58 µM. 0.36% of 350,000 active. AID 720511;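 active = mean added fluorescence quench of at least 8% versus neutral control, with both replicates also reaching 8%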;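 note: cells transiently co-express mutant CFTR-F508del with the halide-sensitive YFP; corrector assay measuring rescue of mutant channel to the surface after 24 h compound exposure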
# HIV Env fusion: inhibitors of HIV Env-mediated cell fusion | inhibition, % at 12.3 µM | HeLa-JRFL Env/CEM21 cell fusion, luciferase | 1.1% of 360,000 active;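 active = mean replicate inhibition score of at least 50 and every replicate individually at or above 50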
# PglD inh: blocks C. jejuni PglD acetyltransferase activity; purified PglD enzyme, DTNB colorimetric CoA detection; inhibition, % at 12.5 µM; 0.098% of 360,000 active; AID 602405; in the data active = inhibition above about 16%, passing the limit was not always enough
# NSD2 HMT inh: blocks human histone methyltransferase NSD2. inhibition, % at 12.5 µM. O96028. 0.54% of 310,000 active. NSD2 peptide methylation, AlphaScreen, 120 min; in the data active = inhibition above about 50%
# CASP6 VEID inh: blocks human caspase-6 cleavage activity | P55212 | purified caspase-6, Z-VEID-R110 cleavage fluorescence | inhibition, % at 12.5 µM | 0.53% of 350,000 active | AID 686996;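 active = mean inhibition across replicates at least about 35%, with every replicate also reaching that limit, limit read from the data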
# Target sequence (P55212 24-179 limits assumed): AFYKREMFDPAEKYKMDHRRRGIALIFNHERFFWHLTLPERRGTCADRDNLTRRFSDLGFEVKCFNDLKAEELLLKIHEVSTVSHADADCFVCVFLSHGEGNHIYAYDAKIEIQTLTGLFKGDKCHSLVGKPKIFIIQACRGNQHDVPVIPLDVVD
# Target sequence (P55212 194-293 limits assumed): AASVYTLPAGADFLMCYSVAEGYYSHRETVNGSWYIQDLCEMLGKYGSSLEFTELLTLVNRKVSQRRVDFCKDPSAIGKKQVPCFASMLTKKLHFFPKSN
# ALR H2O2 inh: inhibitors of human sulfhydryl oxidase ALR | P55789 | 3.8% of 290,000 active | purified ALR, DTT oxidation, H2O2 HRP-luminol luminescence | inhibition, % (concentration not given with the values);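 active = mean replicate inhibition above about 79%, with every replicate also reaching it, limit read from the data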
# Target sequence (P55789 whole entry, looked up): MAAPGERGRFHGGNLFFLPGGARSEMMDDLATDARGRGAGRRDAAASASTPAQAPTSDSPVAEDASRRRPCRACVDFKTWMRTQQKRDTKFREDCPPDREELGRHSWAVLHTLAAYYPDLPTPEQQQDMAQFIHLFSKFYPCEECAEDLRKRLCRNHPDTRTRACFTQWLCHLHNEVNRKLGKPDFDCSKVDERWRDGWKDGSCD
# Hits are given with their value; – = inactive; · = no result shown. Rows were chosen to be rich in hits. Some 4.1% of all compounds tested hit in one or more screens of this group.
SMILES,CFTR F508del cor,HIV Env fusion,PglD inh,NSD2 HMT inh,CASP6 VEID inh,ALR H2O2 inh
CNC[C@@H]1OCCCC[C@H](C)Oc2ccc(NC(=O)NC(C)C)cc2C(=O)N([C@H](C)CO)C[C@H]1C,–,–,–,·,–,·
O=C(COC(=O)c1ccccc1Cc1ccccc1)NC1CCS(=O)(=O)C1 (stereo unspecified),–,–,–,–,–,–
CO[C@@H]1CN(C)C(=O)c2cc(NC(=O)Nc3c(C)noc3C)ccc2OC[C@H](C)N(C)C[C@H]1C,–,–,–,·,–,·
COC(=O)c1ccc(COc2cc([N+](=O)[O-])cc3cccnc23)o1,–,–,·,–,38,–
CCCCCCN1C=CC(=C2C(=O)c3ccccc3C2=O)C=C1,–,–,–,·,–,–
COc1ccc(N2CCN(c3ccc4nnc(CCC(=O)Nc5ccc(C)cc5)n4n3)CC2)cc1,–,–,–,·,–,92
COc1cc(C2=NOC(C(=O)NCc3cccnc3)C2)cc(OC)c1OC (stereo unspecified),–,–,–,–,–,–
COc1cc(/C=N/Nc2cc(C)nc(N)n2)ccc1O,–,–,–,–,–,98
COCC(=O)N(C)C[C@H]1Oc2cc(C#CCC3CCCC3)ccc2S(=O)(=O)N([C@H](C)CO)C[C@@H]1C,–,–,–,·,·,·
Cc1cc(/C=N/n2cnnc2)c(C)n1-c1ccc(OCc2ccc(F)cc2)cc1,·,66,–,·,·,–
O=C(CSc1nnc(CNC(=O)c2ccccc2F)o1)Nc1ccc2c(c1)OCO2,–,–,–,–,–,99
COc1ccc(-c2cn[nH]c2-c2ccc(OCC(=O)NN)cc2O)cc1,–,–,–,–,–,78
C[C@@H]1CN([C@@H](C)CO)C(=O)Cc2cc(NS(=O)(=O)c3ccc(F)cc3)ccc2O[C@@H]1CN(C)C(=O)Nc1ccc2c(c1)OCO2,–,–,·,·,·,·
Cc1ccc(-c2cnc3c(c2)C(=O)N([C@H](C)CO)C[C@@H](C)[C@@H](CN(C)CC2CCOCC2)O3)cc1,–,–,–,·,–,·
C[C@@H]1CN([C@@H](C)CO)C(=O)c2cc(C3=CCCC3)cnc2O[C@H]1CN(C)C(=O)Nc1ccccc1,–,·,·,·,–,·
Cc1ccc(NC(=O)CN(C)S(=O)(=O)c2cccc3cccnc23)cc1,–,–,–,·,–,95
C[C@H](CO)N1C[C@H](C)[C@H](CN(C)S(C)(=O)=O)Oc2ccc(N(C)C)cc2CC1=O,–,–,–,·,–,·
CSc1ccccc1NC(=O)Nc1ccccc1,–,·,–,–,44,–
C[C@H](CO)N1C[C@H](C)[C@H](CN(C)C(=O)Cc2cccnc2)Oc2ncc(C#CCc3ccccc3)cc2C1=O,–,–,–,·,–,·
Cc1ccc(S(=O)(=O)Nc2cccc3c2O[C@@H](CN(C)C(=O)NC2CCCCC2)[C@H](C)CN([C@H](C)CO)C3=O)cc1,–,–,–,·,–,·
Cc1cnc(=O)[nH]c1SCC(=O)Nc1nccs1,–,–,–,–,–,97
CC1=C(C(=O)OCc2ccc3c(c2)OCO3)C(c2ccc(F)cc2)NC(=O)N1 (stereo unspecified),·,100,–,–,·,–
COc1ccc(-c2nc(CS(=O)(=O)CC(=O)NCCc3ccccc3)c(C)o2)cc1,–,–,–,–,–,–
COc1ccc(/C=N/Nc2ccc(C(=O)O)cc2)cc1Br,–,–,–,–,–,99
Cc1cccc(C)c1-n1cccc1/C=C1/C(=N)N2C(=NC1=O)SN=C2S(C)(=O)=O,–,–,·,·,–,–
SMILES,CFTR F508del cor,HIV Env fusion,PglD inh,NSD2 HMT inh,CASP6 VEID inh,ALR H2O2 inh
Cc1ccc(NC(=S)NNC(=O)c2nn(C)c(C)c2Cl)cc1,·,–,–,–,·,90
CCCNC(=O)N1[C@H](CO)[C@@H](c2ccccc2)C12CN(C(=O)CC1CC1)C2,–,·,·,·,–,·
COc1cc(CNc2ccc(N3CCCC3)cc2)ccc1OCc1ccccc1,·,–,·,–,–,·
Cc1ccccc1Nc1c(-c2ccncc2)nc2ccc(Br)cn12,·,–,·,–,·,98
C[C@@H]1CN([C@H](C)CO)C(=O)c2cc(C#CC3CC3)cnc2O[C@H]1CN(C)C(=O)c1ccc(F)cc1,–,–,–,·,–,·
CCN1C(=O)CC(N2CCN(c3ccc(OC)cc3)CC2)C1=O (stereo unspecified),·,–,–,–,·,–
CNc1ccccc1-n1ccc(-c2ccccc2)n1,·,·,–,–,·,93.7
CCOc1ccc(-c2nc(CSCC(=O)NCCCN3CCCC3=O)c(C)o2)cc1,–,–,–,–,–,99
CC(C)c1ccc(C(=O)CSc2n[nH]c(-c3ccncc3)n2)cc1,·,·,–,–,·,–
O=C(COC(=O)c1ccc([N+](=O)[O-])o1)Nc1ccc2c(c1)OC(F)(F)O2,–,–,–,–,56,·
c1ccc2c(c1)Nc1ccncc1S2,–,–,·,–,–,96
C[C@H]1CN([C@@H](C)CO)C(=O)c2cccc(NC(=O)c3nc4ccccc4s3)c2O[C@H]1CN(C)Cc1ccc(C(=O)Nc2ccccc2N)cc1,–,·,·,·,·,·
CCOP(=O)(OCC)c1nc(-c2cccc3ccccc23)oc1NCCc1ccc(OC)cc1,–,63,–,–,–,–
COCCNC(=O)C[C@H]1CC[C@@H]2[C@@H](COc3ccc(NC(=O)Cc4ccccc4)cc3C(=O)N2C)O1,–,–,–,·,·,·
CN(C)c1ccc(/C=C/c2ccc3ccccc3[n+]2C)cc1,·,·,–,–,·,98
O=C(CSCc1ccc(Cl)cc1)Nc1ccc(Br)cc1C(=O)O,·,–,–,–,–,96
COc1cccc(-c2noc(C3CCCN(S(=O)(=O)c4cccc(Cl)c4C)C3)n2)c1 (stereo unspecified),·,112,–,–,·,–
Nc1ccc(-c2nc3cc(N)ccc3n2CCO)cc1,–,–,·,–,–,98.3
CCN(C(=O)CSc1nnc(-c2ccc3c(c2)OCO3)o1)C1CCS(=O)(=O)C1 (stereo unspecified),–,–,–,–,–,·
O=C(N[C@@H]1CC[C@H](CCn2cc(C3(O)CCCC3)nn2)O[C@@H]1CO)c1ccccc1F,–,–,–,·,–,·
CCCCN(C=O)c1c(CC)nc2c(OCc3ccc(C(F)(F)F)cc3)cccn12,–,–,–,–,–,·
COCCN(C(=O)CSc1nc2ccccc2s1)c1c(N)n(Cc2ccccc2)c(=O)[nH]c1=O,–,–,–,–,–,·
CC(C)NC(=O)N(C)C[C@H]1OCCCC[C@@H](C)Oc2ccc(NS(=O)(=O)c3cn(C)cn3)cc2C(=O)N([C@H](C)CO)C[C@H]1C,–,–,–,·,–,·
